The record followed here is PubChem BioAssay AID1347048 (National Center for Advancing Translational Sciences (NCATS), 2019).

The whole screen tested about 76,000 compounds, of which about 1,200 (1.6%) were called active. Inconclusive results (about 4%) are left out. The call rests on the fitted dose curve. For the sample, actives were picked, then their nearest neighbours and some compounds at random.
On the % scale 0 is the no-effect control and ±100 the full control effect; potency means the concentration at half of the fitted maximal effect.

Atrial natriuretic peptide receptor 1 (Homo sapiens), sequence (P16066 whole entry, looked up): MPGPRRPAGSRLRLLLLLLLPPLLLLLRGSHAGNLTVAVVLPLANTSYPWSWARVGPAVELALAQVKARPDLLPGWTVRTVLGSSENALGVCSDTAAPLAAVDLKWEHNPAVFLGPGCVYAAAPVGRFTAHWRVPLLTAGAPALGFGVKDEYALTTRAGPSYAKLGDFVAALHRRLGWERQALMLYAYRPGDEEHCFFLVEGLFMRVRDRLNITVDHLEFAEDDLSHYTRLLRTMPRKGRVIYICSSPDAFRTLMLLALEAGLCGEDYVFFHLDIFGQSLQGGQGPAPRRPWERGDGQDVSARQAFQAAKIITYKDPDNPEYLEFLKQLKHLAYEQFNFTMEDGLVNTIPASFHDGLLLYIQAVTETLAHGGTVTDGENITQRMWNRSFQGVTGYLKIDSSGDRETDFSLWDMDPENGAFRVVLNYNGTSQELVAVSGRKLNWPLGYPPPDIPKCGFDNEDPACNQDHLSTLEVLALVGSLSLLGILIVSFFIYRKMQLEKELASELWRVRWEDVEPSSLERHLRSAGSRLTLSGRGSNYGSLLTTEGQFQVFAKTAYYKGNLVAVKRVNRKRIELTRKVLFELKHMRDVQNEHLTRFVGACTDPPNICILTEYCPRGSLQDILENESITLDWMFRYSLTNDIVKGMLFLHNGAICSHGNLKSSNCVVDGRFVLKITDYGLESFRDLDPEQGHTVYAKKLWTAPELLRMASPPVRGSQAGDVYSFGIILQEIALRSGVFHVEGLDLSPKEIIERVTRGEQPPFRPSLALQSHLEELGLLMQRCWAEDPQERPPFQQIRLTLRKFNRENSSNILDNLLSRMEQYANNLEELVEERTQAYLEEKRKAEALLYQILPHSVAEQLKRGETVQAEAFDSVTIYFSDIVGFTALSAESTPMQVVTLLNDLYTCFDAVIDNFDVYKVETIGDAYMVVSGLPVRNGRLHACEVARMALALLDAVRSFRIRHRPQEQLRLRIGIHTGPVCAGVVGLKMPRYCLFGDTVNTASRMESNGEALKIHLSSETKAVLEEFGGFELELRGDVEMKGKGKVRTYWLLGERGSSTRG

The target in the experiment is Atrial natriuretic peptide receptor 1 (Homo sapiens) (UniProt P16066). Description: Natriuretic polypeptide receptor (hNpr1) antagonism - Primary qHTS. Further: nearly all actives have a fitted effect of over 60% in size. Particulars: HEK293 hNpr1 GloSensor cGMP, ANP-stimulated luminescence; series mostly up to 46.3 µM; activity change, negative = inhibition: at the top concentration. The source says:
Pruritus or itch, is an irritating skin sensation that creates a need to scratch, and ranges from mildly unpleasant and passing to acute and persistent sensations. […] Conventional treatments include topical anti-inflammatory agents, anti-histamines, and emollients, which are aimed at managing the itchy sensation and not the underlying disease. The treatment of pruritus remains a diagnostic and therapeutic challenge. Neurotransmission in the spinal cord from primary pruriceptors to second order neurons is a necessary step that eventually results in the sensation of itch. At this synapse, primary pruriceptors use the neuropeptide natriuretic polypeptide B (NppB) to activate its cognate receptor Natriuretic polypeptide receptor 1 (Npr1) on second order neurons. Inhibition of this step is a new potential strategy to inhibit acute and chronic itch. In order to identify small molecular compounds that can inhibit the Npr1 receptor we developed a high-throughput assay to probe inhibition of the receptor guanylate cyclase Npr1. The assay was designed taking advantage of Promega's GloSensor[TM] technology (Fan, F. et al. 2008). It involves the expression of a cyclic guanosine monophosphate (cGMP) biosensor, comprised of a firefly luciferase variant that was coupled to the cGMP binding domain of human phosphodiesterase 5A, and loading of cells with a cell-permeable luciferase substrate to monitor cGMP production by Npr1 in real time in live cells. In detail, we generated human embryonic kidney 293 cells stably expressing the human Npr1 and the cGMP GloSensor[TM] pGS-40F. Stimulating these cells with the Npr1 agonists human NppA or NppB, luciferase-induced light production could be detected in a dose-dependent manner. We also generated HEK293 cells stably expressing human Npr2 and pGS-40F and cells only expressing pGS-40F to conduct secondary counter screens. In these cells, NppC or sodium nitroprusside were used to stimulate Npr2 or soluble guanylate cyclase which is endogenously expressed in HEK293 cells, respectively. REFERENCE F. Fan, B. F. Binkowski, B. L. Butler, P. F. Stecha, M. K. Lewis, K. V. Wood, Novel genetically encoded biosensors using firefly luciferase. ACS Chem. Biol., 2008, 3: 346-351 .
PROTOCOL TABLES (as described by Inglese J, Shamu CE and Guy RK. 2007) SEQUENCE No. (e.g., 1, 2, 3, etc.); […] (e.g., Cells, Incubation, Reagent, etc.); VALUE and DESCRIPTION. GLOSENSOR PROTOCOL 1. Cells. Seed 1500 HEK293 cGMP-sensor cells expressing hNpr1 per well in 4uL into Greiner 1536-well white/solid bottom high base, tissue culture-treated plates. 2. Incubation. Incubate plated cells at 37C in 5% CO2, 95% RH overnight. 3. Reagent. Add 1uL per well GloSensor reagent from Promega (2% final concentration) or CO2 independent media vehicle control to respective columns of Greiner 1536-well plates. 4. Incubation. Incubate plated cells at room temperature for 2 h, protect from light. 5. Compounds. Library compounds and A-71915 control added at 23 nL per well, transferred by Pin Tool. 6. Incubation. Incubate plated cells for 30 min. at room temperature, protect from light. 7. Detector. GloSensor baseline pre-read luminescence measured using CCD-based camera (Viewlux). 8. Compound. Add 1uL of hNppA peptide to 0.1 nM final concentration to stimulate hNpr1 or CO2 independent media as vehicle control. 9. Incubation. Incubate treated cells at room temperature for 20 min., protect from light. 10. Detector. GloSensor post-hNppA luminescence measured using CCD-based camera (Viewlux). NOTES (numbers refer to Sequence numbers above) 1. HEK293 cells expressing hNpr1 and GIP/pGS-40F grown to 85-95% confluence (48-72 h) in T175 culture flasks (CO2 independent media supplemented with 10% FBS, 1% Pen/Strep antibiotics and 1 ug/mL puromycin). Trypsinize and harvest cells from T175 culture flasks and filter through 40 um cell strainer. Cells counted with Invitrogen Countess (30,000,000 - 50,000,000 cells/flask). […]
Consider `COc1ccc2[nH]c3c(c2c1)CCNC31CCN(C(=O)c2cc(C)n(C)n2)CC1`, for which the “activity change, negative = inhibition” value was -6.94% (inactive).
With `COc1cccc(C(=O)NCC2Cn3cccc3C(=O)N2Cc2ccccc2)c1` (stereo not given), the “activity change, negative = inhibition” value is -15.6% (inactive).
Turning to `Cc1cc(C(=O)N2CCC3(CC2)CC(C(=O)N2CCOCC2)N(C)C3)nn1C` (stereo not given), the “activity change, negative = inhibition” value was 2.63% (inactive).
Regarding `COc1ccc(CNC(=O)c2cccc3c2CCN3C(=O)c2ccc(F)cc2)cc1OC`, the Potency was 8.91 µM (active).
Same read-out and setting: for `O=C(NCC1CC1)c1nc2c(o1)CCN(Cc1cccc(F)c1F)CC2` the value was 22.4 µM (active).
In the case of `COc1ccccc1CNC(=O)CN1CCCC(CO)(CC2CC2)C1` (stereo not given), the “activity change, negative = inhibition” value was -17% (inactive).
Still for that read-out and setting: as for `O=C(c1ccno1)N1C[C@@H]2OCC(=O)N(c3ccccc3)[C@@H]2C1`, the figure is -0.0457% [at 70.6 µM] (inactive).
With `O=C(c1ccc(-c2ccc(N3CCCCC3)nc2)cc1)N1CCOCC1`, the “activity change, negative = inhibition” value is -16.1% (inactive).
`COc1cccc(N2CC3(COCC2=O)CN(c2ccc(C(F)(F)F)cn2)C3)n1`: the “activity change, negative = inhibition” value is -16.6% [at 70.6 µM] (inactive).
Same read-out and setting: for `Cc1ccc(C(=O)N2CCC3(CC2)CC(=O)c2ccccc2O3)cc1` the value was 6.47% (inactive).
As to `CCn1c(C2CCCNC2)nn(Cc2noc(-c3ccc(C)cc3)n2)c1=O` (stereo not given), the “activity change, negative = inhibition” value is 3.51% (inactive).
As for `CCCc1nc(C(=O)N[C@@H]2[C@@H](Cc3ccccc3)[C@H]3OCC[C@@H]23)cs1`, the “activity change, negative = inhibition” value is -2.95% (inactive).
Same read-out and setting: as for `CCCN1CC(Oc2ccc(-c3noc(C4CC4)n3)cc2)C1`, the figure is -2.63% (inactive).
Regarding `Cc1cccc(CN2CCc3nc(C(=O)Nc4ccc(Cl)cc4)oc3CC2)c1`, the Potency is 8.91 µM (active).
Consider `COc1ccccc1-c1[nH]nc2ncc(C(=O)N3CCN(Cc4ccccc4)CC3)nc12`, for which the “activity change, negative = inhibition” value is 0.0858% [at 70.6 µM] (inactive).
Take `COc1ccc(C(=O)N2CCCC(n3cc(-c4nc(C5CC5)no4)nn3)C2)cc1` (stereo not given): the “activity change, negative = inhibition” value is 2.3% (inactive).
In the case of `COc1cccc(-c2cc(-c3nc(C4CCOC4)no3)[nH]n2)c1` (stereo not given), the “activity change, negative = inhibition” value was -1.22% (inactive).
For the molecule `O=C(Nc1ccc(Cl)cc1)c1nc2c(o1)CCN(Cc1ccsc1)CC2`, the Potency is 8.91 µM (active).
Take `O=C(c1ccc(F)cc1Cl)N1CCC(n2cc(-c3nc(-c4ccccc4)no3)nn2)C1` (stereo not given): the Potency is 3.98 µM (active).
Consider `CN(C)c1cc(N2C[C@@H](CN3CCOCC3)C[C@H](CO)C2)ncn1`, for which the “activity change, negative = inhibition” value is -8.83% (inactive).
As to `O=C(c1cccc(F)c1)N1CCOC[C@H](Oc2ccc(C(F)(F)F)cc2)C1`, the Potency was 28.2 µM (active).
For the molecule `COCCOC1CCN(C(=O)c2[nH]nc3c2COc2ccccc2-3)CC1`, the “activity change, negative = inhibition” value was -25.5% (inactive).
With `COc1ccc(-n2nc(C)c([C@@H]3C=C[C@@H](NC(=O)Nc4ccccc4)C3)c2C)cc1`, the Potency is 14.1 µM (active).
Regarding `CN1CCN(C(=O)C(C)(C)Oc2nn(Cc3cccc(Cl)c3)c3ccccc23)CC1`, the Potency is 15.8 µM (active).
With `CC(=O)N1CCCC(c2nn(-c3ccccc3)c(=O)[nH]2)C1` (stereo not given), the “activity change, negative = inhibition” value is -9.12% [at 70.6 µM] (inactive).
As for `CCCN1C(=O)Cc2ccccc2C1C(=O)NCc1cccc(OC)c1OC` (stereo not given), the “activity change, negative = inhibition” value was -21.9% (inactive).
`COc1cc(NC(=O)Cn2c(N3CCc4ccccc4C3)nc(C)cc2=O)cc(OC)c1`: the “activity change, negative = inhibition” value is -18.2% (inactive).
As to `Cc1cc(-c2cn(C)c(=O)n3cc(COc4ccccc4)nc23)ccn1`, the Potency is 25.1 µM (active).
Regarding `O=C1c2cnc(-c3ccc(O)c(F)c3)nc2OCCN1Cc1ccccc1`, the “activity change, negative = inhibition” value was -10.8% [at 70.6 µM] (inactive).
Still for that read-out and setting: as for `COc1ccc(CNC(=O)c2cc3c(s2)CN(C2CC2)C3)cc1OC`, the figure is -7.63% (inactive); as for `O=C(c1ccoc1)N1CCOc2ccc(CN3CCc4ccccc4C3)cc2C1`, 3.92% (inactive).
As for `O=C(c1cc(F)ccc1Cl)N1CCN(c2cc(-c3ccc(F)cc3)[nH]n2)CC1`, the Potency was 17.8 µM (active).
For `Cc1ccc(OCc2nc(C3CCN(C(=O)c4c5c(nc6ccccc46)CCCC5)CC3)no2)cc1`, the “activity change, negative = inhibition” value is -19% (inactive).
For `O=C(NC1CCCC1)N1CCCC(c2noc(COc3ccccc3)n2)C1` (stereo not given), the “activity change, negative = inhibition” value was -21.1% (inactive).
Same read-out and setting: as for `CN(C(=O)Cc1c[nH]c2ncc(-c3cnn(C)c3)cc12)c1ccccc1`, the figure is -1.73% [at 70.6 µM] (inactive); as for `CN(C)c1cccc(-c2cn(C)c(=O)n3cc(COc4ccc(Cl)cc4)nc23)c1`, -2.64% [at 70.6 µM] (inactive).
On to `CCn1ncc(N2CCC(NC(=O)c3ccccc3OC)CC2)cc1=O`, for which the “activity change, negative = inhibition” value is -14.3% (inactive).
Take `COc1ccc(-c2[nH]nc3ncc(C(=O)Nc4ccccc4)nc23)c(C)c1`: the “activity change, negative = inhibition” value is -2.06% [at 70.6 µM] (inactive).
Still for that read-out and setting: for `O=C(Nc1cccc(Cl)c1)c1cnc2c(c1)N(C(=O)CCc1ccccc1)CCC2` the value was -5.9% [at 70.6 µM] (inactive); for `COc1ccc(CNC(=O)N2CCC3(CC2)CC(N(C(C)=O)C2CC2)CCO3)cc1` (stereo not given), -4.72% (inactive); for `COCCN1CC(CO)C2(CCN(Cc3ccc(F)c(Cl)c3)CC2)C1` (stereo not given), -21.1% (inactive).
In the case of `CN(C)C(=O)c1cccnc1OC1CCN(S(=O)(=O)c2ccc3c(c2)CCCC3)C1` (stereo not given), the “activity change, negative = inhibition” value is -19.8% (inactive).
As for `O=C1NC2(CN([S+](=O)([O-])c3cccc(C(F)(F)F)c3)C2)Oc2ccccc21`, the “activity change, negative = inhibition” value is -18.2% (inactive).
Take `CCc1nc2c(c(-c3ccc(Cl)cc3)n1)CN(CCC(C)C)CC2`: the “activity change, negative = inhibition” value was -1.49% (inactive).
`COc1ccccc1Nc1cnc2ccc(N(C)Cc3cccnc3)nn12`: the Potency was 25.1 µM (active).
On to `CCNC(=O)C1C(c2cccc(NC(=O)c3cccc(C)c3)c2)OC(=O)N1Cc1cccc(Cl)c1` (stereo not given), for which the “activity change, negative = inhibition” value is -20.7% (inactive).
As to `Cc1ccc(NC(=O)Cn2ccn3nc4c(c3c2=O)CC(C)CC4)cc1Cl` (stereo not given), the “activity change, negative = inhibition” value was 1.66% (inactive).
With `N#Cc1ccc(CN2CCc3nc(C(=O)N4CCOCC4)oc3CC2)cc1`, the “activity change, negative = inhibition” value is -2.41% [at 70.6 µM] (inactive).
`O=C(Cc1ccc(F)cc1)N1CCCC(c2nn(-c3ccc(Cl)cc3)c(=O)[nH]2)C1` (stereo not given): the “activity change, negative = inhibition” value was 8.11% (inactive).
`CN1CCCC2(CCN(C(=O)c3cccc(N4CCCC4=O)c3)C2)C1=O` (stereo not given): the “activity change, negative = inhibition” value was 13.1% (inactive).
